Test results: PubChem BioAssay AID777 (Sanford-Burnham Center for Chemical Genomics, 2007)
Hit rate of the full screen: of about 96,000 compounds, about 19,000 (20%) were called active. Not all results are given here. Unmarked numbers belong to inactive results.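 The calls were made as follows: active = blocking of liver enzyme CYP2C9 beyond about 50% at 5 µM (limit read from the data); inactive = the rest.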

These molecules were tested against Cytochrome P450 2C9 (Homo sapiens) (UniProt P11712) (assay: blockers of cytochrome P450 2C9 activity – biochemical, luminescence, ADME assay, primary screen (AID 777)). Conditions: CYP2C9 Supersomes, luciferin-H conversion, at 5 µM, hits give high values.
Cytochrome P450 2C9 (Homo sapiens), sequence (P11712 whole entry, looked up): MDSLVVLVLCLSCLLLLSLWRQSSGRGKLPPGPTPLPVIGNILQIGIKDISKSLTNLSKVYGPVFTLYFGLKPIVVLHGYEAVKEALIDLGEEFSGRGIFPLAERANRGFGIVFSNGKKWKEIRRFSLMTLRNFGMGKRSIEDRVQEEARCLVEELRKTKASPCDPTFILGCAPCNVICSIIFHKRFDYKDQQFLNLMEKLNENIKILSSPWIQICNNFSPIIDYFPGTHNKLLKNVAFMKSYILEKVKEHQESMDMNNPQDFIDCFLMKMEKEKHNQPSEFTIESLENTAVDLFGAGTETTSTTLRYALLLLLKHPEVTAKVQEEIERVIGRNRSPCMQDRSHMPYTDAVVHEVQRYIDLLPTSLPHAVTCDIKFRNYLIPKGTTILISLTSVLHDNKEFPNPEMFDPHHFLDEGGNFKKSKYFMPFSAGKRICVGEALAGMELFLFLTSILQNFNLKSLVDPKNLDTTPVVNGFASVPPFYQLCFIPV

Structure (SMILES) | inhibition
CCOC(=O)c1cccc(NC(=O)CN(c2ccc(C)cc2)S(=O)(=O)c2c(C)noc2C)c1 | 65.9% (active)
COc1ccc(OCC(=O)NCCc2ccc(S(N)(=O)=O)cc2)cc1 | 41.9%
CCc1c(C)[nH]c(=S)c(C#N)c1C | 16%
COC(=O)[C@H](CCSC)NC(=O)Nc1ccc(OC)cc1 | 7.5%
O=S(=O)(O)CCN1CCOCC1 | 1.4%
Cc1cc(=O)oc2cc(NC(=O)C3CC(=O)N(Cc4ccccc4)C3)ccc12 (stereo not drawn) | 10.4%
CCOP1(=O)C=C(C(C)(C)C)OC1c1ccc(F)cc1 (stereo not drawn) | -21.5%
CC(C)(C)n1nc2c(c1NC(=O)c1ccc(S(=O)(=O)N3CCCC3)cc1)CS(=O)C2 (stereo not drawn) | 4.2%
Cc1cc(C=O)c(C)n1-c1ccc(NC2CCCCC2)c([N+](=O)[O-])c1 | 15.9%
OCCNc1nc2ccccc2n1-c1ncnc2sc3c(c12)CCC3 | 16.9%
OC(COc1cccc(OCC(O)CN2CCCC2)c1)CN1CCCC1 (stereo not drawn) | 15.5%
O=C(O)CSCc1nc2ccccc2s1 | -9.7%
Cc1ccc(-c2noc(CCC(N)=O)n2)cc1 | 6.1%
CC(=O)Nc1nonc1-c1nc2ccccc2n1Cc1ccccn1 | 7.4%
CCOC(=O)c1nn(-c2cccc(C)c2)cc1C(=O)c1ccccc1 | 33.5%
COc1cc(OC)c(C(=O)Nc2ccc(N(C)C)cc2)cc1OC | 33.3%
CS(=O)(=O)N(Cc1ccc(Cl)cc1)c1ccc(C(=O)NCCSCc2ccco2)cc1 | 74.1% (active)
CC(Sc1nnc(Cc2ccc([N+](=O)[O-])cc2)o1)C(N)=O (stereo not drawn) | -1.5%
O=C(CSCc1c(Cl)cccc1Cl)NN1C(=O)c2ccccc2C1=O | 34.3%
CSCC[C@H](NC(=O)NCCc1ccc(F)cc1)C(=O)O | 14.5%
Cc1cc(C)nc(NC(=O)Nc2ccccc2C(F)(F)F)n1 | -193%
O=C(Nc1nnc(SCc2ccccc2)s1)c1ccco1 | 6.2%
CCN(CC)S(=O)(=O)c1ccc2nc(COC(=O)c3n[nH]c4ccccc34)[nH]c2c1 | 77.2% (active)
CCOC(=O)c1ccn(-c2nc(-c3ccco3)cc(C(F)(F)F)n2)n1 | 62% (active)
CCOCCc1c(O)nc(SCC(=O)NCc2ccco2)[nH]c1=O | -8.3%

Structure (SMILES) | inhibition
CCOc1ccc(NC(=O)c2ccccc2NS(C)(=O)=O)cc1 | 54.1% (active)
O=C(NCc1ccccc1)C1C(=O)N(Cc2ccccc2)C(=O)C1C1(O)CCCC1 (stereo not drawn) | 33.6%
Cc1nnc(NC(=O)CCCOc2ccccc2)s1 | -8.5%
CC(C)(C)n1c(=O)[nH]c2c(c1=O)CCC2 | -7.2%
CCCn1nnc2sc3c(c2c1=O)CCC(C)C3 (stereo not drawn) | 10.3%
O=C(Nc1ccccc1)Nc1ccccc1C(=O)NCc1ccco1 | 88.1% (active)
O=C(Nc1cccc2ncccc12)c1ccc(-c2ccc(Cl)cc2Cl)o1 | 5.6%
CCc1nnc(NC(=O)CSc2nnc(-c3ccncc3)n2Cc2ccccc2)s1 | 26.1%
COc1ccc(C(C#N)Nc2ccccc2C)cc1 (stereo not drawn) | 4.4%
COc1cccc(-c2nc(S(=O)(=O)c3ccccc3)c(N3CCOCC3)o2)c1 | 27.5%
Cc1ccccc1-n1nc(C)c2cc(C(=O)NC3CC3)sc21 | 37.1%
CC(CNC(=O)c1ccc(Br)o1)NC(=O)c1ccc(Br)o1 (stereo not drawn) | 25.6%
O=C1c2ccccc2C(O)N1Cc1ccccc1 (stereo not drawn) | -2.8%
COc1ccc(N/N=C2/CCCCC2=O)cc1 | -10.8%
O=C(Cn1cc(/C=N/NC(=O)c2cccc(C(F)(F)F)c2)c2ccccc21)Nc1ccc(F)cc1 | 23.8%
CCOC(=O)c1sc2nc(SC)nc(-c3ccccc3)c2c1N | 13.3%
Cc1cccc(NC(=O)CSc2nnc(NC(=O)CN3CCOCC3)s2)c1 | 10.9%
CC(=O)c1c(N2CCOCC2)nc(=S)n(Cc2ccccc2)c1C | 12.5%
COC(=O)c1[nH]c2ccc(Br)cc2c1NC(=O)Oc1ccccc1 | 4.5%
COc1ccc(CCNS(=O)(=O)c2ccc(Cl)s2)cc1OC | 87.3% (active)
Cc1c(C(=O)CN2CCOCC2)[nH]c2ccccc12 | -15.8%
Cc1ccc2nc(NCCCNC(=O)c3cnccn3)c(C#N)cc2c1 | 2.7%
O=C(CSc1nnc(-c2ccccc2)o1)N1CCOCC1 | -9.8%
CCCCC(=O)Nc1ccc(C(=O)NCCCn2ccnc2)cc1 | 33.7%
COc1ccc(OC)c(S(=O)(=O)N(C)CC(=O)N2CCN(c3ccccc3)CC2)c1 | 78.3% (active)

Structure (SMILES) | inhibition
CCOc1cc(/C=N/O)cc(Br)c1OC | 17.9%
COc1ccc(-c2cc(C(=O)NCc3ccco3)no2)cc1OC | -47%
CC1(C)CC(=O)c2sc(N)nc2C1 | 12.9%
c1ccc(-n2ncc(-c3nn[nH]n3)n2)cc1 | 46.2%
CN1CCN(CC(O)COCc2ccc3c(c2)OCO3)CC1 (stereo not drawn) | -13.3%
CCOC(=O)c1c(C)[nH]c(C)c1C(=O)CSc1nc(N)cc(N)n1 | -35.6%
CC(C)c1ccc(Nc2ncccc2C#N)cc1 | 3.6%
Clc1ccc(C=NC23CN4CN(CN(C4)C2)C3)cc1 | 1.1%
O=C(O)c1ccc(NC(=O)C2CCCCC2)cc1 | -25.8%
Cc1ccc(NS(=O)(=O)c2c(C)[nH]c(=O)[nH]c2=O)cc1C | 4.6%
CCCS(=O)(=O)N1CCCC(C(=O)NCc2ccco2)C1 (stereo not drawn) | 0.9%
COc1ccccc1N1CCN(C(=O)c2cn(-c3ccccc3)nc2-c2cccnc2)CC1 | 92% (active)
COc1ccc(CNC2CCCCC2)cc1 | 2.3%
COc1ccc(OCC(=O)NNC(=O)c2ccc(-c3ccccc3)cc2)cc1 | -3.2%
c1ccc(-c2nnc3n2NC(c2ccc4c(c2)OCO4)S3)cc1 (stereo not drawn) | 21.6%
CCCCOC(=O)NCN1C(=O)C2C3C=CC(C3)C2C1=O (stereo not drawn) | -5.7%
COCCNC(=O)c1ccccc1-c1nc(-c2ccccc2Cl)no1 | 83.9% (active)
O=C(NCCCn1ccnc1)Nc1ccc(Cl)cc1Cl | 97.7% (active)
Cc1nc2cc(NC(=O)CSc3nc4c(C)cccc4cc3C#N)ccc2s1 | 25.5%
O=C(O)CCC(=O)NCc1ccc2[nH]c3c(c2c1)CCCC3 | -5.1%
O=S(=O)(Nc1ccccc1N1CCOCC1)c1ccc(Cl)s1 | 10.6%
CCCCc1nc2ccccc2c(=O)n1NC(=O)c1c(O)c2cccc3c2n(c1=O)CC3 | 20.8%
CC(=O)NC1CC2CCCC(C1)N2CC(=O)Nc1ccccc1 (stereo not drawn) | 50.7% (active)
COc1ccc(C(=O)n2nc(-c3ccc(C)cc3)nc2N)cc1OC | -9.5%
CCn1nnc(NC(=O)c2c(OC)cccc2OC)n1 | -11.4%

Structure (SMILES) | inhibition
Nc1c(C(=O)NCc2ccccc2)sc2nc3c(cc12)C(=O)CCC3 | 6%
CCCc1cc(=O)oc2c(C)c(O)c(CN3CCCCC3)cc12 | 69.5% (active)
CCOC(=O)CSc1nnc(CNC(=O)c2cccs2)n1-c1cc(OC)ccc1OC | 31.7%
O=C(CSc1nnc(-c2cccnc2)n1Cc1ccco1)c1ccc(Cl)c(Cl)c1 | 81.6% (active)
O=C(NCc1ccco1)c1cc2sccc2n1Cc1ccc(F)cc1 | 60.8% (active)
CCOC(=O)CSc1nnc(CNC(=O)c2cccs2)n1-c1ccccc1 | -10.4%
COc1ccc(OCC(=O)N2CCOCC2)cc1 | 17.3%
O=C(Nc1cccc(-c2nnc(-c3ccccc3)o2)c1)C1CCCO1 (stereo not drawn) | 27.5%
O=C(CC12CC3CC(CC(C3)C1)C2)Nc1ccc2c(c1)COC2=O | -0.2%
N#Cc1cccc(NC(=O)CCC2CCCC2)c1 | 56.8% (active)
CCCCC(CC)C(=O)Nc1ccc(Cl)cn1 (stereo not drawn) | 7.6%
CN(C)/C=C/c1c(C#N)c(=O)ncn1Cc1ccccc1 | 3.3%
CCOC(=O)c1c(C2CC2)csc1NC(=O)CSCc1c(C)noc1C | 65% (active)
CCn1c(SCC(=O)c2ccc3ccccc3c2)nnc1-c1cccs1 | 3.9%
CC(NC(=O)CSc1nc2c(cc1C#N)CN(C)CC2)c1ccccc1 (stereo not drawn) | 74.5% (active)
CC(C)C(=O)NC(=S)Nc1ccccc1F | 20.1%
CCOC(=O)N1CCN(C(=O)c2n[nH]c(=O)c3ccccc23)CC1 | -4.2%
Cn1nnc2cc(C(=O)NCCC3=CCCCC3)ccc21 | -22.1%
CCCN1CCN(C(=O)Cn2ncc3ccccc32)CC1 | 1%
C#CCSc1nnc(-c2sc3ccccc3c2Cl)o1 | 26.7%
COc1ccc(S(=O)(=O)N2CCN(C(=O)c3cccs3)CC2)cc1OC | -35.4%
COCCCNC(=O)COc1cc(C)c(Cl)c(C)c1 | -73.4%
COc1cc(NS(=O)(=O)c2ccc(N/C=C(\C=O)c3nc4cc(Cl)ccc4o3)cc2)nc(OC)n1 | 39.2%
